{
  "source": "PubChem BioAssay",
  "note": "Unmarked numbers belong to inactive results. The rule behind the calls is not given here.",
  "data": [
    {"target": "Pantothenate synthetase (Mycobacterium tuberculosis (strain ATCC 25618 / H37Rv)) (UniProt P9WIL5)", "sequence (P9WIL5 whole entry, looked up)": "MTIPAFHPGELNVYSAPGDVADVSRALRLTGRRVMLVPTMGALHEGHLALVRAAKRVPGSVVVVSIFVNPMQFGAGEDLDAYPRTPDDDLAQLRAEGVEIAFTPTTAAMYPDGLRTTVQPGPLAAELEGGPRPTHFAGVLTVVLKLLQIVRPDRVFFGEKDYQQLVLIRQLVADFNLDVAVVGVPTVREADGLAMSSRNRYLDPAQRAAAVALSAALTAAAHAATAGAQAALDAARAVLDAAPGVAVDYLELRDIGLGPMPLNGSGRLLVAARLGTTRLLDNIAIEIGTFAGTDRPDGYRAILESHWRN", "test": "Coupled enzyme confirmation of inhibitors against recombinant Mtb PanC (AID 375);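 note: 0% = full reaction with vehicle and 100% = no enzyme background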", "settings": "coupled enzyme assay; at 10 µM, active compounds read high", "units": {"inhibition": "%"}, "values": [
      {"compound": "CC1CCc2nn(CC(=O)NCCN3CCCCC3C)cc2C1", "note": "(stereo not given)", "inhibition": 0},
      {"compound": "CN(Cc1nc(-c2ccncc2)no1)S(=O)(=O)c1ccc(Br)cc1", "inhibition": 2},
      {"compound": "CCOC(=O)C1=C(N)OC2=C(C(=O)CC(C)(C)C2)C1c1ccoc1", "note": "(stereo not given)", "inhibition": 0},
      {"compound": "O=C1CCCCCN1CSc1nc2ccccc2s1", "inhibition": 0},
      {"compound": "Cn1c(Cc2ccccc2)nnc1SCC(=O)c1ccc(Br)s1", "inhibition": 0},
      {"compound": "O=C(Nc1ccccc1)N(CCCN1CCOCC1)Cc1cc2cc3c(cc2[nH]c1=O)OCCO3", "inhibition": 0},
      {"compound": "O=C(c1cc(-c2cccs2)on1)N1CCc2ccccc2C1", "inhibition": 2},
      {"compound": "CCCCn1c(SCC(=O)Nc2cc(C)on2)nnc1-c1cccnc1", "inhibition": 0},
      {"compound": "C[N+]12CCC(CC1)C(OC(=O)C(O)(c1ccccc1)c1ccccc1)C2", "note": "(stereo not given)", "inhibition": 0},
      {"compound": "COc1ccc(NC(=O)CN(c2cc(C)cc(C)c2)S(=O)(=O)c2c(C)noc2C)cc1OC", "inhibition": 0},
      {"compound": "CCOc1ccc(-c2c(C#N)c(N)nc3c2c(=O)n(C)c(=O)n3C)cc1OC", "inhibition": 6},
      {"compound": "CCOC(=O)C1=C(C)Nc2ncnn2C1c1cc(OC)ccc1OC", "note": "(stereo not given)", "inhibition": 0},
      {"compound": "CN(C)c1ccc2c(c1)OC(N)=C(C#N)C2c1cccc(F)c1", "note": "(stereo not given)", "inhibition": 0},
      {"compound": "Cn1c(Cc2cccs2)nnc1SCC(=O)N1CCc2ccccc21", "inhibition": 0},
      {"compound": "COc1ccc(Cn2c(N)c(C#N)c3nc4ccccc4nc32)cc1OC", "inhibition": 1},
      {"compound": "O=C(Nc1ccc2[nH]c3c(c2c1)CCCC3)c1ccco1", "inhibition": 0},
      {"compound": "O=C(Cn1c(NCCO)nc2ccccc21)c1ccccc1", "inhibition": 6},
      {"compound": "CC(C)c1ccc(NC(=O)C2CC(=O)N(C(C)C)C2)cc1", "note": "(stereo not given)", "inhibition": 5},
      {"compound": "COc1ccc(C(=O)NCCn2ccc3ccccc32)cc1", "inhibition": 0},
      {"compound": "COC(=O)Cn1cnc2sc(C)c(S(=O)(=O)N3CCC(C)CC3)c2c1=O", "inhibition": 4},
      {"compound": "CCC1CCCCN1CCCNC(=O)c1ccc(CS(=O)(=O)Cc2ccccc2F)o1", "note": "(stereo not given)", "inhibition": 4},
      {"compound": "COC(=O)Cc1c(C)c2ccc(OCC(=O)N3CCOCC3)cc2oc1=O", "inhibition": 0},
      {"compound": "O=C(Nc1ccccc1)N1CCC(c2ccccc2)C1", "note": "(stereo not given)", "inhibition": 6},
      {"compound": "CCN(CCCCOC(=O)c1ccc(OC)c(OC)c1)C(C)Cc1ccc(OC)cc1", "note": "(stereo not given)", "inhibition": 9},
      {"compound": "COCCNc1nc(SCC(=O)N2CCN(c3ccccc3)CC2)nc2ccccc12", "inhibition": 5},
      {"compound": "Cc1nn(-c2ccc(Cl)cc2)c2sc(C(=O)N3CCN(c4ccccn4)CC3)cc12", "inhibition": 4},
      {"compound": "Cc1nn(-c2ccc(F)cc2)c(C)c1NS(=O)(=O)c1ccc(Cl)cc1", "inhibition": 11},
      {"compound": "Cc1cc(C)n(-c2ccc(N3CCOCC3)nn2)n1", "inhibition": 0},
      {"compound": "CC1(C)Cc2c(sc3c2c(=N)n(Cc2ccco2)c(=O)n3Cc2ccccc2)CO1", "inhibition": 0},
      {"compound": "CC(C)OC(=O)CN1C(=O)C(C)(C)Oc2ccc(C(=O)NC3CC3)cc21", "inhibition": 0},
      {"compound": "CCc1nnc(NC(=O)c2ccc(S(=O)(=O)N(CC(C)C)CC(C)C)cc2)o1", "inhibition": 0},
      {"compound": "O=S(=O)(c1cccs1)N1CCN(C/C=C/c2ccccc2)CC1", "inhibition": 0},
      {"compound": "COc1ccccc1CNC(=O)Nc1cccs1", "inhibition": 0},
      {"compound": "COc1ccc(C2/C(=C(/O)c3cnn(-c4ccccc4)c3C)C(=O)C(=O)N2CCN(C)C)cc1OC", "note": "(stereo not given)", "inhibition": 3},
      {"compound": "O=C(O)c1cc(=O)c2c(OCC(O)COc3cccc4oc(C(=O)O)cc(=O)c34)cccc2o1", "inhibition": 1},
      {"compound": "Cc1ccc2c(c1C)NC(=O)C2(O)CC(=O)c1ccc2c(c1)OCO2", "note": "(stereo not given)", "inhibition": 0},
      {"compound": "Cc1ccc(OC(=O)CCC(=O)OCCCC(F)(F)C(F)(F)F)cc1", "inhibition": 3},
      {"compound": "Cc1nc(C)c(C(=O)C2=C(O)C(=O)N(CCN3CCOCC3)C2c2cccnc2)s1", "note": "(stereo not given)", "inhibition": 13},
      {"compound": "CCc1nc2sc(C)c(C)c2c(=O)n1CCO", "inhibition": 7},
      {"compound": "CN(Cc1ccccc1)C(=O)c1ccccc1NC(=O)c1ccco1", "inhibition": 0}
    ]}
  ]
}
